# Out of some 5,600 compounds screened, about 150 (2.7%) showed an effect of 50% or more. This excerpt belongs to a sample that is enriched for strong results.
# Target: T1, Protein deacetylase HDAC6 (Homo sapiens) (UniProt Q9UBN7)
# T1 sequence (whole entry): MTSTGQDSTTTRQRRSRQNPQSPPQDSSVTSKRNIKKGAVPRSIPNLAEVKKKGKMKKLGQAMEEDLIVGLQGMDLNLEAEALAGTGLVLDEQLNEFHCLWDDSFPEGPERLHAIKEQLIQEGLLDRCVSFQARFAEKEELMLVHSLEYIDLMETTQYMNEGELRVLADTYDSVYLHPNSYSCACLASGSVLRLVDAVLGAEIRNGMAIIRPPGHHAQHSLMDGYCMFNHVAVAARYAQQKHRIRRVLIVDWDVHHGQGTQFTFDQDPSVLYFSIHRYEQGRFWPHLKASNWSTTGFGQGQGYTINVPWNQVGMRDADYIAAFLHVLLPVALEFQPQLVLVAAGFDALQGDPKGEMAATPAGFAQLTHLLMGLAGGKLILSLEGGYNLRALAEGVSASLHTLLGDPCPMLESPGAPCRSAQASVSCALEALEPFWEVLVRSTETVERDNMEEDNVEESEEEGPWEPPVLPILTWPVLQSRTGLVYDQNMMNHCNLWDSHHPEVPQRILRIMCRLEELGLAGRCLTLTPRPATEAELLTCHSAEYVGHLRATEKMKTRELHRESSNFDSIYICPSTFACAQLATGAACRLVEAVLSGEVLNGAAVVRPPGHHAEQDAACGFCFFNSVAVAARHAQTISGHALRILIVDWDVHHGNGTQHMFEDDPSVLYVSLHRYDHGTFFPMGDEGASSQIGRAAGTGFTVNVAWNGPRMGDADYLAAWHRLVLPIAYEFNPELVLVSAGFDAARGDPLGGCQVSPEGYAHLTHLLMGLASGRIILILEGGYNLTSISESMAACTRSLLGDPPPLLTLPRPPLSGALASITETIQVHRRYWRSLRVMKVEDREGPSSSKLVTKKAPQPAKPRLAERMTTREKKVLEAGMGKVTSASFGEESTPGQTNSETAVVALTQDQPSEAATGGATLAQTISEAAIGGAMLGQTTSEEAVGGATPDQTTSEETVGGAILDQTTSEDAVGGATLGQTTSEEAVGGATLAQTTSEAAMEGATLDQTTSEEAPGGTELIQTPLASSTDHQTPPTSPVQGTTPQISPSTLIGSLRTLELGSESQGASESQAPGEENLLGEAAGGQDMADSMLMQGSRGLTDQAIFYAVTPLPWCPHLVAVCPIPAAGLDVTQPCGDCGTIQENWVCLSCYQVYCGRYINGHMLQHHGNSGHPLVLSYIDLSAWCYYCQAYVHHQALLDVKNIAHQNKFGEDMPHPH
# Conditions: at 10 µM
row,Compound,inhibition [%]
1,O=C(O)C1CCCN(CCC=C(c2ccccc2)c2ccccc2)C1 (stereo not given),-1.71
2,CN(CCc1ccc(Cl)c(Cl)c1)CCN1CCCC1,3.41
3,Cc1nccc2[nH]c(=O)ccc12,-0.8
4,CC(C)[C@H](C(=O)Nc1ccc(C(=O)NO)cc1)c1ccccc1,98
5,O=C(Nc1c(-c2cccs2)nc2ccccn12)c1ccc(Cl)cc1,-6.19
6,CN(C)CC(O)Cn1c2ccc(Br)cc2c2cc(Br)ccc21 (stereo not given),-0.45
7,COc1ccc(C[C@@H](C)[C@@H](C)Cc2ccc(OC)c(OC)c2)cc1OC,-2.57
8,O=C1c2cccc(O)c2C(=O)c2c(O)cccc21,-4.52
9,COc1ccc(-n2c(SCc3nc(-c4ccc(C)cc4)no3)nnc2-c2ccncc2)cc1,-7.03
10,COc1cccc(-c2cc(=O)c3ccccc3o2)c1N,90
11,O=C(Cc1ccc(-c2ccccc2)cc1)Nc1ccccn1,44.2
12,N#C/C(=C\c1ccc(O)c(O)c1)C(N)=O,18.8
13,Fc1ccc2c(CCNCc3cccc(OCC(F)(F)C(F)F)c3)c[nH]c2c1,4.2
14,Cc1ccc(C(=O)C(C)CN2CCCCC2)cc1 (stereo not given),4.79
15,Cc1cccc(N2CC(CO)OC2=O)c1 (stereo not given),-6.61
16,O=C(c1ccc2c(c1)OCO2)N1CCCCC1,-4.9
17,CC(C)C[C@@H](NC(=O)OCC1c2ccccc2-c2ccccc21)C(=O)O,3.37
18,O=C(O)Cc1ccc(CCNS(=O)(=O)c2ccc(Cl)cc2)cc1,9.85
19,COc1ccc(CNC(=O)c2sc3nc(C)cc(C)c3c2N)cc1,13.2
20,COC(=O)[C@H](NC(=O)c1cc(-c2ccccc2)nc2ccccc12)c1ccccc1,0.79
21,COc1ccc2nc(NC(=O)Nc3ccccc3)sc2c1,58.2
22,Cc1nc(-c2ccc(OCC(C)C)c(C#N)c2)sc1C(=O)O,98.8

row,Compound,inhibition [%]
1,Cc1cc(O)c2c(c1)C(=O)c1cccc(O)c1C2=O,6.5
2,Cc1cc(-c2nc(-c3ccc(OC(F)(F)F)cc3)no2)nn1Cc1ccnc(N2CCN(C3CC3)CC2)c1,-4.46
3,O=c1c(-c2ccc(O)cc2)coc2c(C3OC(CO)C(O)C(O)C3O)c(O)ccc12 (stereo not given),-5.66
4,CC(C)Oc1ccc(Cc2ccc(NC3=NCCN3)cc2)cc1,18.9
5,COc1ccc(C(=O)c2ccccc2O)c(O)c1,6.28
6,O=S1(=O)N[C@H]2CCCN2c2ccccc21,-6.18
7,O=C1NC(=O)/C(=C/c2ccc(-c3ccc(F)cc3O)o2)S1,87
8,CC(=O)Nc1ccc(CC(=O)O)cc1,-5.64
9,Nc1ncc2c(n1)CC(c1ccco1)CC2=O (stereo not given),10.6
10,O=C(O)C(O)Cc1ccc(O)c(O)c1 (stereo not given),6.01
11,Cc1ccc(O)c(/N=N/c2ccccc2)n1,99.5
12,Cn1cc(C2=C(c3cn(CCCSC(=N)N)c4ccccc34)C(=O)NC2=O)c2ccccc21,-0.14
13,CCCC[C@@H](NC(=O)[C@@H](Cc1cn(C(=O)OC)c2ccccc12)NC(=O)[C@H](CC(C)(C)C)NC(=O)N1[C@H](C)CCC[C@@H]1C)C(=O)O,-9.33
14,Cc1cc(C)c(/C=C2\C(=O)Nc3ccccc32)[nH]1,2.33
15,c1ccc(-c2ccc(CNc3nc(-c4ccccn4)nnc3-c3ccccc3)cc2)cc1,6.43
16,CCNC(=O)CC[C@@H](N)C(=O)O,-3.08
17,CC/C(=C(\c1ccc(O)cc1)c1ccc(OCCNC)cc1)c1ccccc1,-2.91
18,N[C@@H]1c2cccnc2[C@H](OC(=O)N2CCC(n3c(=O)[nH]c4ncccc43)CC2)CC[C@H]1c1cccc(F)c1F,-1.43
19,CCCC[C@]1(CC)CS(=O)(=O)c2cc(CNC(CC(=O)O)CC(=O)O)c(OC)cc2[C@@H](c2ccccc2)N1,0.63
20,CSc1nc(-c2ccc(F)cc2)c(-c2ccnc(NC(C)c3ccccc3)c2)[nH]1 (stereo not given),-0.06
21,Cn1nc(-c2ccc(C(F)(F)F)cc2)nc2c(=O)n(C)c(=O)nc1-2,82.8
22,COc1ccc(CNC(=O)Nc2ncc([N+](=O)[O-])s2)cc1,64.8

row,Compound,inhibition [%]
1,CSc1ccc(OCc2ncc([N+](=O)[O-])n2C)cc1,20.2
2,Cc1ccc(-c2cn3c4c(sc3n2)CCCC4)cc1,95.1
3,COc1cc(C(=S)N2CCOCC2)cc(OC)c1OC,97.4
4,O=C(O)CN1CCN(CC(=O)O)CCN(CC(=O)O)CCN(CC(=O)O)CC1,-2.86
5,CCCCOCCOc1nc(-c2ccc(C(=O)O)c(F)c2)sc1C,0.11
6,CCC(CC)Nc1cc(C)nc(Oc2c(C)cc(C)cc2C)c1C,-6.76
7,C/N=c1/nc(-c2ccccc2)n(-c2ccccc2)s1,69.9
8,Cc1cccc(NC(=O)CN2CCC(c3ccccn3)CC2)c1,32
9,CC1=NN(c2ccccc2)C(=O)C1,-3.47
10,O=C(O)c1ccc(NC(=O)[C@H](Cc2ccc(O)cc2)NC(=O)c2ccccc2)cc1,3.32
11,O=C(c1cc(C2CC2)on1)N(C1CCCCC1)C1CCCCC1,9.33
12,CC(=O)Oc1ccccc1C(=O)Nc1ccccc1,24.1
13,O=c1c2ccccc2nc2n1CCc1c-2[nH]c2ccccc12,7.17
14,COc1cc2ncc(-c3ccccc3)nc2cc1OC,97.5
15,O=C(NC1CC1)c1cc(-c2cccs2)on1,60.8
16,Cc1cc(OCC(=O)O)cc(C)c1Cc1ccc(O)c(C(C)C)c1,-5.84
17,O=C1[C@@H]2[C@H]3CC[C@H](C3)[C@@H]2C(=O)N1CCCCN1CCN(c2ncccn2)CC1,6.98
18,CN[C@H](CNC(=O)N1CCC[C@@H]([C@@H](OCCNC(=O)OC)c2cccc(Cl)c2)C1)C[C@H]1CCCOC1,8.55
19,Cc1cc(O)c2c(=O)c3c(O)cc(O)c4c5c(O)cc(O)c6c(=O)c7c(O)cc(C)c8c1c2c(c34)c(c78)c65,22.2
20,N=C(N)NCCSSCCNC(=N)N,-3.98
21,O=S(=O)(O)c1ccc2[nH]c(-c3ccccc3)nc2c1,94.7
22,CC(=O)NC[C@H]1CN(c2ccc(-c3ccc(CNCc4cnn[nH]4)cc3)c(F)c2)C(=O)O1,0.09

row,Compound,inhibition [%]
1,C=C1/C(=C\C=C2/CCC[C@]3(C)[C@@H]([C@H](C)OCCC(C)(C)O)CC[C@@H]23)C[C@@H](O)C[C@@H]1O,1.22
2,O=C1Nc2c(ccc(Cl)c2Cl)/C1=N\O,1.23
3,C=CC(=O)O,0.87
4,COc1ccc(-c2cc(=O)c3c(OC)c(OC)c(OC)c(OC)c3o2)cc1,-4.13
5,O=C(CCCCCCCn1cc(-c2cccnc2)nn1)Nc1ccccc1-c1ccccc1,-3.08
6,CCOc1ccc2nc(S(N)(=O)=O)sc2c1,1.88
7,Oc1cc(O)cc(O)c1,2.03
8,O=C1Nc2ccccc2C2=NC(CN3CCN(c4ccccc4)CC3)CN12 (stereo not given),-3.43
9,C=C1C(=O)[C@@]23C(CC[C@@H]1[C@H]2O)[C@@]12CO[C@]3(O)[C@@H](O)[C@@H]1C(C)(C)CC[C@@H]2O (stereo not given in full),-6.66
10,CCCCOc1nc(N)c2c(n1)N(Cc1cccc(CN3CCCC3)c1)CC(=O)N2,3.13
11,CCOC(=O)c1ccc(N2NC(=O)/C(=C/c3ccc([N+](=O)[O-])o3)C2=O)cc1,3.77
12,C[C@]12CC[C@H](O)CC1=CCC1C2CC[C@]2(C)C(n3cnc4ccccc43)=CCC12 (stereo not given in full),10.9
13,COc1cc(C(=O)OCCCN2CCCN(CCCOC(=O)c3cc(OC)c(OC)c(OC)c3)CC2)cc(OC)c1OC,-3.62
14,CCC[C@@]1(CCc2ccccc2)CC(O)=C([C@H](CC)c2cccc(NS(=O)(=O)c3ccc(C(F)(F)F)cn3)c2)C(=O)O1,-1.6
15,CCCc1c(OCCCOc2ccc(OCC(=O)O)cc2)ccc(CC=O)c1O,-1.53
16,CCOc1cc(OCC)c(C(=O)CCC(=O)O)cc1OCC,-6.02
17,COc1cc(/C=C/c2ccc(O)cc2)cc(OC)c1,-1.8
18,NCCNc1ccc(NCCN)c2c1C(=O)c1ccncc1C2=O,62.5
19,N#Cc1c(N)nc(SCc2csc(-c3ccc(Cl)cc3)n2)c(C#N)c1-c1ccc(OCCO)cc1,2.06
20,Nc1ccc(-c2nc3ccc(-c4nc5ccc(N)cc5[nH]4)cc3[nH]2)cc1,0.97
21,O=C(CN1C(=O)C2(CCCC2)NC[C@H]1c1cc(F)cc(F)c1)Nc1ccc2c(c1)C[C@@]1(C2)C(=O)Nc2ncccc21,-4.92
22,NCC(=O)N1C[C@H](NC(=O)c2ccccc2)C[C@H]1C(=O)O,-0.8

row,Compound,inhibition [%]
1,CCOC(=O)c1cc2ccc(O)cc2oc1=O,86.3
2,NS(=O)(=O)c1nn2cc(-c3ccccc3)nc2s1,82
3,O=C(c1ccc2nccnc2c1)N1CCCCC1,-1.26
4,N[C@H]1C[C@@H]1c1ccc(-c2cccc(O)c2)cc1,51.4
5,Cn1c(-c2ccccc2)nnc1S(C)(=O)=O,-7.28
6,CC(=O)Nc1ccc(C(=O)Nc2ccccc2N)cc1,0.93
7,C/C(=N\NC(=O)C(NC(=O)c1ccccc1)c1n[nH]c(=O)c2ccccc12)c1cccc(Br)c1 (stereo not given),0.86
8,O=C(CCCCCCC(=O)Nc1cccnc1)NO,98.1
9,Cc1n[nH]c2ccc(-c3cncc(OC[C@@H](N)Cc4ccccc4)c3)cc12,-5.53
10,O=c1cc(-c2ccccc2)oc2cc(O)cc(O)c12,72.7
11,CC(C)[C@@H](CS(=O)(=O)C(C)C)N1C(=O)[C@@](C)(CC(=O)O)C[C@H](c2cccc(Cl)c2)[C@H]1c1ccc(Cl)cc1,-1.54
12,CN1CC(=O)N=C1NC(=O)Nc1cccc(Cl)c1,90.4
13,CCCCc1nc2cc(/C=C/C(=O)NO)ccc2n1CCN(CC)CC,97.3
14,N#C/C(=C\c1cn(-c2ccccc2)c2ccccc12)C(=O)O,-2.69
15,CN(C)Cc1c(C(=O)NCCOc2ccc(C(=O)NO)cc2)oc2ccccc12,97.9
16,C#C[C@]1(OC(C)=O)CC[C@H]2[C@@H]3CCC4=C/C(=N/O)CC[C@@H]4[C@H]3CC[C@@]21CC,5.83
17,O=C(/C=C/c1ccccc1)NCCO,44.6
18,CCCCn1ccc(N2CCC(c3ccccc3)CC2)c(Cl)c1=O,42.8
19,O=C(O)C(O)C(O)C(O)C(O)CO (stereo not given),-3.09
20,CCCCCCCCCCCCCCCC[n+]1ccn(Cc2ccccc2)c1C,-2.57
21,COc1cc2nc(C3CC3)nc(N3CCN(c4ccccc4OC)CC3)c2cc1OC,0
22,Cc1cccc(C)c1NC(=O)/N=C1\CCCN1C,-2.32
